In the library only some 2.2% were active in any assay of this set; here they are far more common.
HTR2A ag – activates the mouse 5-HT2A serotonin receptor; P35363; CHO-K1 mHTR2A beta-arrestin complementation, luminescence; percent of 30 µM serotonin response; activation, % at 7.6 µM; 0.66% of 360,000 active; AID 624169;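 active means activation above a run cutoff, the mean activation of all tested compounds plus 3 SD, cut at about 14% in these data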;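 further: 0% = plate median of compound wells and 100% = 30 µM serotonin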
VLA-4 inh – inhibition in a human VLA-4 binding assay. 0.2% of 330,000 active. P13612. VLA-4 expressing cells, ligand binding flow cytometry. inhibition, % (about 7 µM as worked out from the volumes in the protocol); in the data active means inhibition above about 50%
Target sequence (P13612 whole entry, looked up): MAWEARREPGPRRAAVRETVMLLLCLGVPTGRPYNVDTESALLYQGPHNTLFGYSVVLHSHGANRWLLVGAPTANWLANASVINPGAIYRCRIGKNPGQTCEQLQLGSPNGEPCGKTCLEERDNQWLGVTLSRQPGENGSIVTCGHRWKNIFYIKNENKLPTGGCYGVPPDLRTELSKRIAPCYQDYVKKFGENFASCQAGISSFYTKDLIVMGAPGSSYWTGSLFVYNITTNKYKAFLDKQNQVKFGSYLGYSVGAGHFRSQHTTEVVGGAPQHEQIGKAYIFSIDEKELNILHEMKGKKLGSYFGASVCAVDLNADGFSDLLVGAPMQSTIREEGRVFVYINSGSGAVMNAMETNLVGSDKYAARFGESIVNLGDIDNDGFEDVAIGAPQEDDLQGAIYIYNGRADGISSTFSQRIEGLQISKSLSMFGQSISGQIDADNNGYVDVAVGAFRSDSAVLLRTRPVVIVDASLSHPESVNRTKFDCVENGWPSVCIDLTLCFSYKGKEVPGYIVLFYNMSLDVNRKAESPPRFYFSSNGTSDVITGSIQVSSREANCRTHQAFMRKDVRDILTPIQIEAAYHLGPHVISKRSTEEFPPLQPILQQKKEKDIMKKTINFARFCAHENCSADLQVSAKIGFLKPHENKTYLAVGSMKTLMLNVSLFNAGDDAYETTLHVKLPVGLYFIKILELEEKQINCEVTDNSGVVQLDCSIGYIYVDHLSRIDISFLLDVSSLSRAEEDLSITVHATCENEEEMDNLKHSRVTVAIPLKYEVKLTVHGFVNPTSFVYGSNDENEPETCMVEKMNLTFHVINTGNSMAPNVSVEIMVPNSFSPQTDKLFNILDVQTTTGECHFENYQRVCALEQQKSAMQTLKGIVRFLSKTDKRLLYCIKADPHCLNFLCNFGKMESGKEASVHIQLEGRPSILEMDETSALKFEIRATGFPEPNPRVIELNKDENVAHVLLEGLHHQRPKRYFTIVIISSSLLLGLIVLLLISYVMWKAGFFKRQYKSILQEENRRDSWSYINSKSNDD
V-ATPase pHluor – yeast V-ATPase proton transport regulation by pHLuorin | 0.37% of 350,000 active | AID 504577 | response, % at 10 µM | S. cerevisiae, pHLuorin cytosolic pH fluorescence; in the data active means response mostly above about 7.3%, no sharp cut-off; inactive means mostly below about 5.4%; further: actives read high
MEX-5 binding – C. elegans MEX-5 TCR-2 RNA binding activity | MEX-5/FITC-TCR2 RNA binding, fluorescence polarization; active compounds read low | 0.38% of 300,000 active | activity score (negative = inhibition of binding), % at 10 µM;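 active means inhibition past about -25% in most replicates, and total fluorescence under double the plate's negative control median, limit read from the data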;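 further: 0% = DMSO and -100% = 5 µM competing unlabeled TCR2 RNA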
Granule exo inh – blocks lytic granule exocytosis | TALL-104 LAMP-1 surface exposure, flow cytometry; cells stimulated with thapsigargin and PMA | inhibition, % at 10 µM | 0.66% of 360,000 active | AID 651702;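 active means inhibition above about 55%, limit read from the data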
JMJD2C inh – human JMJD2C demethylase inhibition. Q9H3R0. GST-JMJD2C(1-420) H3K9me3 demethylation, DELFIA europium. inhibition, % at 2.35 µM. 0.069% of 330,000 active. AID 2099;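 active means more than half of a compound's replicate wells show inhibition beyond 50%, single wells judged on their own value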;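 further: signal counts dimethyl H3K9 product captured on neutravidin plate; 0% = median of DMSO wells and 100% = 0.3 times that DMSO median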
MOR ag counter – activates human mu opioid receptor in HTR2A counterscreen. shares compounds with HTR2A ag. U2OS OPRM1 beta-arrestin PathHunter, luminescence; DMSO 0%, DAMGO 9.3 µM 100%. activation, % at 9.3 µM. 5.3% of 2,300 active;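 active means mean activation above the mean of DMSO-only wells plus 3 SD, cut at about 0.5% in these data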
m5-HT2A ag conf – confirmation of mouse HTR2A serotonin receptor agonists. shares compounds with HTR2A ag. CHO-K1 PathHunter beta-arrestin recruitment, luminescence; DMSO 0%, 30 µM serotonin 100%. activation, % at 7.6 µM. 19% of 2,300 active;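 active means mean activation across triplicates above the hit threshold derived in the original primary screen, cut at about 15% in these data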
* marks the source's active call; other numbers are inactive results; ? = inconclusive; / = no result shown.

SMILES	HTR2A ag	VLA-4 inh	V-ATPase pHluor	MEX-5 binding	Granule exo inh	JMJD2C inh	MOR ag counter	m5-HT2A ag conf
COc1ccc(C(=O)NCCCNc2nc3cc(C)cc(C)c3cc2C#N)cc1	5.9	/	0.7	/	-1.6	/	/	/
O=C(CNc1n[nH]c(=O)[nH]c1=O)N/N=C/C1CC=CCC1 (stereo not given)	-0.6	2.5	7.2	-0.4	-3.4	70.1	/	/
CC(Sc1nccn1C)C(=O)Nc1ccc(Cl)cn1 (stereo not given)	-6.5	25.1	-3.6	2.7	-5.8	-2.3	/	/
O=C(NCCN1CCOCC1)c1ccc(Cl)c(Cl)c1	-6.5	6.4	2.0	-0.2	3.8	-2.4	/	/
COc1cccc(OC)c1OCc1cc(C2C3CCCC=C3C(C#N)=C(N)C2(C#N)C#N)c(C)cc1C (stereo not given)	7.5	11.7	6.5	6.2	3.2	-1.4	/	/
Cc1cccn2c(=O)nc(SCC(=O)NCc3ccccc3)nc12	15.5*	15.2	6.6	-1.3	-4.6	-1.2	-0.6	-3.8
CCOC(=O)C1(Cc2ccccc2C)CCCN(C(=O)CCc2cccnc2)C1 (stereo not given)	-2.3	-4.4	-3.2	-1.2	0.0	1.2	/	/
COc1ccc(Nc2nc(N3CCN(C)CC3)nc3ccccc23)c(OC)c1	16.1*	9.3	-3.1	-4.1	-2.0	-13.4	-0.4	18.8*
Cc1cccc(C)c1OCC(=O)Nc1ccccc1C(=O)N1CCOCC1	25.0*	11.9	-1.5	-1.4	0.3	-1.5	-0.6	0.9
CS(=O)(=O)Nc1cccc(-c2cnc3ccccc3n2)c1	3.7	14.7	0.2	-3.0	-9.5	4.2	/	/
O=C(COC(=O)c1ccc(S(=O)(=O)N2CCOCC2)cc1)Nc1ccccc1F	3.4	10.1	-0.5	/	-3.6	4.1	/	/
O=C(CNC(=O)c1ccc(Br)o1)NNC(=O)c1cccc(Cl)c1	3.3	19.6	-1.4	2.3	-3.5	-28.8	/	/
CC(=O)Nc1nc(C)cs1	15.6*	17.8	0.0	2.6	-0.3	-13.3	-0.3	-0.8
Cn1cc(C(=O)c2ccc(Cl)cc2Cl)cc1C(=O)N/N=C(\N)COc1ccc(Cl)cc1	14.5*	-0.9	6.9	1.8	-0.5	-33.2	-0.4	-3.1
Cc1cn(CC(=O)NCc2ccccc2)c(=O)[nH]c1=O	0.5	/	-0.1	/	8.0	/	/	/
CC(=O)N1Cc2ccccc2CC1C(=O)NCc1ccccc1F (stereo not given)	15.9*	-4.7	-0.3	0.5	-6.9	-2.4	-0.3	-1.4
O=C1c2ccccc2C(=O)N1c1ncccn1	21.9*	3.5	1.5	-0.7	9.9	13.2	-0.1	2.8
C(=N\Nc1nc2ccccc2[nH]1)/c1ccc2ncccc2c1	-7.4	-8.3	1.2	-3.0	16.3	-1.2	/	/
COCCNC(=O)C(c1ccc(F)cc1)N(CCOC)C(=O)CCC(=O)Nc1ccccn1 (stereo not given)	2.4	3.9	-0.6	-0.4	-6.5	-8.6	/	/
Cn1c(SCC(=O)NC2CCCCC2)nnc1-c1cccnc1	0.9	-13.9	-1.5	1.6	2.9	-0.3	/	/
O=C(COc1ccccc1)NCc1n[nH]c(=S)n1-c1ccccc1	16.5*	15.8	-1.3	1.4	0.0	-14.5	-0.1	1.1
Cc1ccccc1-n1ncc2c1CC(C)(C)CC2NC(=O)C1CCC1 (stereo not given)	2.4	-100.6	-5.1	2.4	11.3	-2.6	/	/
O=C(COC(=O)CCC(=O)c1ccccc1)NCCc1ccccc1	5.1	8.9	-5.3	0.7	-15.7	?	/	/
O=C(CSc1n[nH]c(-c2ccccn2)n1)Nc1ccccc1	14.8*	5.3	5.7	-1.7	7.4	-1.1	-0.5	-5.3
NC(Cc1ccc(C(F)(F)F)cc1)c1csc(Nc2nccc(C(F)(F)F)n2)n1 (stereo not given)	7.9	/	/	/	16.8	/	/	/
SMILES	HTR2A ag	VLA-4 inh	V-ATPase pHluor	MEX-5 binding	Granule exo inh	JMJD2C inh	MOR ag counter	m5-HT2A ag conf
CCOc1ccc(C(=O)Nc2c3c(nn2-c2cccc(C)c2C)CS(=O)C3)cc1 (stereo not given)	17.2*	-33.7	-1.4	2.8	-0.8	0.0	-0.3	2.2
CCN1CCN(C(CNS(=O)(=O)c2ccc(OC)c(C)c2)c2cccnc2)CC1 (stereo not given)	20.2*	-17.2	0.8	-1.0	2.9	-44.8	-0.7	-3.2
CCOc1ccc(CC(=O)NNC(=S)NCCc2ccccc2)cc1	0.7	-4.5	1.9	1.4	-2.4	9.9	/	/
CCOC(=O)C1CCN(C(=O)C2CCC(=O)N(CC3CCCCC3)C2)CC1 (stereo not given)	-1.4	2.5	2.3	-2.3	2.6	-13.2	/	/
CCCCNS(=O)(=O)c1ccc(NS(=O)(=O)c2c(C)cc(C)cc2C)cc1	17.6*	-1.9	-2.8	1.1	7.2	-4.1	0.0	13.1
Oc1cccc(NC(=S)Nc2ccccc2)c1	17.5*	4.8	-2.3	-1.1	-6.1	-6.2	-0.8	-3.3
O=C1Nc2ccc(C(=O)O)c(O)c2C1=O	0.4	/	-4.1	/	-5.0	/	/	/
O=S(=O)(c1ccccc1)C1(C2CC(c3ccccc3)=NO2)CC(O)C1 (stereo not given)	0.7	13.6	3.2	1.8	1.2	3.5	/	/
CC(C)=C(NC(=O)c1ccccc1)C(=O)NCc1ccccc1	-1.1	-6.8	-0.8	0.9	-0.6	0.1	/	/
COc1cc(CNc2ncnc3c2ncn3[C@H]2CN(Cc3cccc(C(F)(F)F)c3)C[C@@H](CO)O2)cc(OC)c1OC	-4.1	/	/	/	-5.3	/	/	/
COc1ccc2[nH]c3c(c2c1)CCN1C(=O)C(CC(=O)NCCCn2ccnc2)C[C@H](C(=O)N(C(C)C)C(C)C)[C@@]31C (stereo not given in full)	-0.3	/	-0.4	/	-16.7	/	/	/
NS(=O)(=O)c1ccc(NC(=O)COC(=O)C2CC(=O)N(Cc3ccccc3)C2)cc1 (stereo not given)	15.7*	-4.8	-0.2	-0.3	-2.4	10.1	-0.2	2.4
CCN(CC)C(=O)c1c(-c2ccccc2)oc2ccc(OC)cc12	14.8*	-3.7	-2.7	1.4	5.3	1.1	-0.5	-3.8
Cc1cccc(N2CCN(C(=O)c3cc4ccccc4oc3=O)CC2)c1C	15.8*	-4.2	-3.9	1.7	-4.1	44.1	-0.2	-4.8
CCN(Cc1ccc(NC(C)=O)cc1)CC1CCCN(CCc2cccc(OC)c2)C1 (stereo not given)	-7.9	6.3	-1.1	1.7	50.8	12.4	/	/
Cc1cc(Cl)ccc1NC(=O)CN1C(=O)NC2(CCCc3ccccc32)C1=O (stereo not given)	-8.1	7.3	0.5	1.0	2.1	-1.6	/	/
Cc1c(NC(=O)c2ccc(Cl)c(S(=O)(=O)N3CCCCC3)c2)c(=O)n(-c2ccccc2)n1C	5.0	-16.2	4.1	0.7	-12.0	13.0	/	/
Cc1[nH]n(C(C)(C)C)c(=O)c1Sc1ccc(Cl)cc1	15.1*	1.4	-1.8	0.4	-6.6	4.5	-0.1	18.4*

Bioassay records deposited in PubChem by several laboratories.
